TDP1 cell noCPT = qHTS for Inhibitors of human tyrosyl-DNA phosphodiesterase 1 (TDP1): qHTS in cells in absence of CPT. DT40 Tdp1-/- hTDP1 cells, no CPT, ATP luminescence, 48 h. Potency, µM (series often up to 46.2 µM), usual class: inhibitors. 420,000 compounds, 15% hits. AID 686978, 2013; also: nearly all actives have a fitted effect of over 55% in size
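Luminescent ATP content (CellTiter-Glo) served as the growth readout. Knockout chicken DT40 cells expressing human TDP1 were exposed to compounds without camptothecin for a minimum 48 hr at 37 °C.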
HT1080 IDH1KD tx = qHTS for induction of synthetic lethality in tumor cells producing 2HG: qHTS for the HT-1080-IDH1KD cell line; HT-1080 IDH1 knockdown viability, ATP luminescence, 48 h; Potency, µM (highest dose often 46.1 µM), usual class: cytotoxic; 360,000 compounds, 2% hits
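HT-1080-IDH1KD cells (IDH1 knocked down), 750/well in RPMI with 5% FBS, treated with compound 48 h at 37 degrees C. Viability by CellTiter-Glo luminescence, normalised to DMSO and no-cell wells; concentration-response curves classed.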
DT40 TDP1 CPT = qHTS for Inhibitors of human tyrosyl-DNA phosphodiesterase 1 (TDP1): qHTS in cells in presence of CPT | chicken DT40 Tdp1-/-;hTDP1 cells + 20 nM CPT, ATP luminescence, 48 h | Potency, µM (doses to about 46.2 µM), most hits filed as inhibitors | 420,000 compounds, 12% hits | AID 686979, 2013; also: nearly all actives have a fitted effect of over 55% in size
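Chicken DT40 Tdp1-/- cells stably complemented with human TDP1 were seeded at 400 cells/well in medium containing 20 nM camptothecin, exposed to pin-transferred compounds, and grown at 37 °C for at least 48 hr. Viability was read as ATP luminescence.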
IL1B secr inh = qHTS for Inhibitors of Inflammasome Signaling: IL-1-beta AlphaLISA Primary Screen. AID 743279, 2014. THP-1 LPS/ATP IL-1B secretion, AlphaLISA, 16 h; active compounds read low. 360,000 compounds, 4.7% hits. activity change, % at 57.5 µM; in the data active = activity change below about -50%; inconclusive = mostly about -30% to -49%
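Secreted IL-1B measured by AlphaLISA bead assay after 16 h compound exposure of THP-1 cells; compounds (final up to 57.5 uM) added 1 h before LPS (250 ng/mL) and ATP (1.25 mM) stimulation; lower signal means less secretion.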
uPA generation = qHTS for Inhibitors of Cell Surface uPA Generation. 330,000 compounds, 0.31% hits. Potency, µM (doses to about 38.3 µM), hits mostly inhibitors. cell surface uPA generation assay, qHTS; active = well fitted inhibition curve with a large enough effect; inconclusive = small, poorly fitted or top-dose-only effect; inactive = no such curve, though single readings can be large or run the other way; tested in mouse RAW 264.7 cells; also: nearly all actives have a fitted effect of over 55% in size
HT1080-NT tox = qHTS for induction of synthetic lethality in tumor cells producing 2HG: qHTS for the HT-1080-NT fibrosarcoma cell line; HT-1080-NT fibrosarcoma viability, CellTiter-Glo ATP luminescence, 48 h; 360,000 compounds, 1.6% hits; AID 686970, 2013; Potency, µM (series often up to 46.1 µM), hits mostly cytotoxic;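 also: NT is the 2HG producing partner of a matched IDH1 knockdown line; nearly all actives have a fitted effect of over 55% in size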
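Compounds were tested in concentration-response format on HT-1080-NT cells for 48 hours at 37 degrees C. Cell viability came from CellTiter-Glo luminescence; curves were classified by r2, response magnitude and activity.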
A number is an active result; . = inactive; ? = inconclusive; / = no result shown; ! = a repeat was not active; [ ] = dose if it differs, or a comment. Hits are enriched below; roughly 19% of the tested compounds scored in any of these assays. Unless noted, calls follow the shape of the dose curve; as a rule, active = well fitted curve in the direction sought with a large enough effect; inconclusive = small, poorly fitted or top-dose-only effect, or another doubt; inactive = no such curve, though single readings can be large; an effect the other way counts as inactive or inconclusive.

SMILES	TDP1 cell noCPT	HT1080 IDH1KD tx	DT40 TDP1 CPT	IL1B secr inh	uPA generation	HT1080-NT tox
CN(C)C(CNC(=O)C1CCN(C(=O)/C=C/c2ccccc2)CC1)c1ccccc1 (configuration not stated)	.	.	.	.	.	.
CN(C)C(=O)CCc1ccc2c3c([nH]c2c1)[C@]1(CCC2CCCC2)[C@@H](C(=O)N2CCOCC2)C[C@H](CC(=O)NCc2cccc(C(F)(F)F)c2)C(=O)N1CC3	14.6µM	.	20.6µM	-55.8	?	.
COc1cc2sc3cc(NCc4ccc(C)o4)ccc3c(=O)c2cc1OC	15µM	.	?	-69	13µM	.
CCN(CC)S(=O)(=O)c1ccc(NC(=O)C2c3ccccc3Oc3ccccc32)cc1	16µM	.	23µM	.	.	.
COc1ccccc1OCc1nc(C#N)c(N2CC(C)CC(C)C2)o1 (configuration not stated)	?	.	29µM	.	.	.
O=c1c2sccc2n(Cc2cc(=O)n3ccccc3n2)c(=O)n1-c1cccc(C(F)(F)F)c1	.	/	.	/	/	/
COc1ncc2nc(-c3ccccc3)c(=O)n(CCC#N)c2n1	.	/	.	/	/	/
Cc1ccc2c(C(=O)CN3CCSCC3)c(C)[nH]c2c1	?	.	16µM	.	.	.
Cc1ccc(-n2cc(CN(C)Cc3nccn3C)c(-c3ccc(F)cc3)n2)cc1	?	?	?	-139.4	.	?
COc1ccccc1-c1cnc(C(O)c2ccc(Cl)cc2C)[nH]1 (configuration not stated)	18µM	?	?	.	/	.
CCCn1c(SCC(=O)NC2CCCCC2)nnc1C1CC1	.	.	.	.	.	.
CCOCCc1nn2c(=O)cc(COC(=O)c3ccccc3NC(=O)c3ccccc3F)nc2s1	.	/	.	/	/	/
Cc1ccccc1-n1nc(CO)c(C(=O)NCc2cccnc2)n1	.	/	.	/	/	/
CCCOc1ccc(/C=N/Nc2cccc([N+](=O)[O-])c2)c(O)c1	?	13µM	?	-96	.	15µM
O=C(Nc1cnccc1C(F)(F)F)NC1CCCCC1	.	.	.	.	.	.
O=C(CS(=O)(=O)Cc1ccccc1)NCc1ccccc1Cl	.	.	.	?	.	.
O=C1NCCN(Cc2ccc(F)cc2)C1=O	.	/	.	/	/	/
Cc1ccc2c(CC(=O)Nc3cc(C(F)(F)F)ccc3Cl)coc2c1C	.	/	.	/	/	/
Fc1ccc2cnc(-c3ccccc3)c(-c3cc(C(F)(F)F)cc(C(F)(F)F)c3)c2c1	16µM	.	?	.	.	.
CCc1ccc(-c2csc(NC(=O)C3=NN(c4ccccc4)C(=O)CC3)n2)cc1	26µM	?	?	.	.	?
COC(=O)C1=C(C)N(CCCC(=O)O)C(=O)NC1c1ccccc1OS(=O)(=O)c1ccccc1[N+](=O)[O-] (configuration not stated)	.	.	.	.	.	.
Cc1ccc([C@H]2C(C(=O)O)=CC[C@@H](c3ccc(C)cc3)N2S(=O)(=O)c2ccccc2C)cc1	?	.	?	.	.	.
Cc1ccc(C(c2nnnn2Cc2cccs2)N2CCN(Cc3ccc4c(c3)OCO4)CC2)cc1 (configuration not stated)	9.2µM	?	7.3µM	-64	.	.
COc1cc(OC)c2c(c1)C(=O)OC2OC (configuration not stated)	.	.	.	.	.	.
CCc1ccc2[nH]c(=O)c(CN(CC3CCCO3)C(=S)NCc3ccco3)cc2c1 (configuration not stated)	?	.	20.6µM	?	.	.
SMILES	TDP1 cell noCPT	HT1080 IDH1KD tx	DT40 TDP1 CPT	IL1B secr inh	uPA generation	HT1080-NT tox
O=C(NCCN1C(=O)S/C(=C\c2ccccc2)C1=O)C1CCN(S(=O)(=O)c2cccs2)CC1	18µM	.	13µM	.	.	.
COc1ccc(C(O)c2nc(-c3cccc(O)c3)cs2)cc1 (configuration not stated)	?	.	?	.	/	.
CN(Cc1ccccc1)N=Nc1ccccc1	?	.	.	.	/	.
Cc1ccc(NC(=O)c2c(C)oc3ccc(O)c(CN4CCOCC4)c23)c(C)c1	.	/	.	/	/	/
Cc1c(N=C/C=C2\N(C)c3ccccc3C2(C)C)c(=O)n(-c2ccccc2)n1C	?	.	?	.	.	.
COc1ccc(NC(=O)C2Cc3c(-c4cccc(C(N)=O)c4)ccnc3O2)cc1 (configuration not stated)	3.7µM	15µM	5.8µM	.	/	12µM
COCc1ccc(CN2CCOc3c(O)cc(-c4cc(C)c5ccc(F)cc5n4)cc3C2)o1	?	/	.[9.04 µM]	/	/	/
CCOC(=O)C1=CCC(c2ccccc2C(F)(F)F)N(S(=O)(=O)c2ccc(C)cc2)C1 (configuration not stated)	23µM	?	23µM	.	/	.
O=C(C1CCCN(Cc2ccccc2)C1)N1CCCCC1 (configuration not stated)	.	.	.	.	.	.
CCOc1ccc(C(=O)N2CCN(c3ncccn3)CC2)cc1	.	.	.	.	.	.
CCOC(=O)c1c(-c2ccccc2)nnn1-c1nc(OCC)nc(N2CCCCC2)n1	?	?	18.4µM	.	.	?
N#CC(Cc1ccccc1OC(F)F)c1nc2ccccc2[nH]1 (configuration not stated)	.	.	.	.	.	.
Cc1ccc(S(=O)(=O)N2CCN(C(=O)c3cc(S(=O)(=O)N(C)C)ccc3N3CCCC3)CC2)c(C)c1	16µM	.	?	.	.	.
Cc1ccc(NC(=O)C2CCN(c3cnccn3)CC2)cc1	.	.	.	.	.	.
Cc1[nH]c2ccccc2c1SCCNC(=O)c1ccc(Br)o1	?	.	.	-82	.	.
CN(C)CCN=Cc1c(O)n(Cc2ccc3c(c2)OCO3)c(=O)c2ccccc12	.	.	.	-53	.	.
Cc1ccc(C2=NS(=O)(=O)N(C)C(C(=O)Nc3ccc(F)cc3F)=C2)cc1	?	.	20.6µM	.	.	.
O=C(OCc1ccccc1)N1CCC2CC1c1cc(N3CCCCC3)ccc12 (configuration not stated)	?	.	?	.	.	.
Cc1ccc(CN2CCC(C)(Oc3cccc(Cl)c3)C2)cc1 (configuration not stated)	?	.	29µM	.	/	.
Cc1ccccc1-c1nccc(NCc2cccnc2)n1	.	/	.	/	/	/
COc1ccc(OCc2cc(C(=O)N(C)Cc3cc(C)no3)no2)c(Cl)c1	?	.	.	.	.	.
